HIF act – HIF pathway transcriptional activation; U2OS HRE-luciferase reporter, luminescence; normalized: DMSO 0%, desferrioxamine 100%; activation, % at 7.5 µM (by protocol); actives 0.32% (n = 300,000);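 active means mean activation of at least 10% of the iron chelator positive control signal, with at least half of replicates also reaching 10%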
AHR activator – activates the human aryl hydrocarbon receptor. activation, % at 5 µM. AHR-responsive luciferase reporter cells, luminescence. actives 2.5% (n = 320,000); in the data active means activation above about 47%;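 further: 0% = vehicle wells and 100% = reference agonist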
PLCg1 inh – inhibitors of human phospholipase C gamma1; P19174; purified PLC-gamma1, fluorogenic substrate, fluorescence; inhibition, % at 12.2 µM; actives 0.84% (n = 370,000); AID 720700; in the data active means inhibition above about 9.5%
CR mimetic SO – yeast age-related superoxide inhibition as caloric restriction mimetic. S. cerevisiae aged cells, superoxide DHE fluorescence; stronger effect = lower value. actives 0.18% (n = 330,000). superoxide response (% of plate mean), % at 10 µM. AID 2690;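 active means superoxide response under a set limit, about three screen SD below normal, cut at about 65% in these data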;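 further: yeast aged for seven days with compound at 30 °C before DHE staining; 100% = average MFI of all compound-treated wells on the plate with controls excluded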
PLC-beta3 inh – blocks human PLC-beta3 enzyme activity; Q01970; Purified PLC-beta3, fluorogenic substrate, fluorescence; inhibition, % at 12.2 µM; actives 0.18% (n = 370,000); AID 720704;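 further: 0% = median of compound wells on plate and 100% = full blocker control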
Target sequence (Q01970 whole entry, looked up): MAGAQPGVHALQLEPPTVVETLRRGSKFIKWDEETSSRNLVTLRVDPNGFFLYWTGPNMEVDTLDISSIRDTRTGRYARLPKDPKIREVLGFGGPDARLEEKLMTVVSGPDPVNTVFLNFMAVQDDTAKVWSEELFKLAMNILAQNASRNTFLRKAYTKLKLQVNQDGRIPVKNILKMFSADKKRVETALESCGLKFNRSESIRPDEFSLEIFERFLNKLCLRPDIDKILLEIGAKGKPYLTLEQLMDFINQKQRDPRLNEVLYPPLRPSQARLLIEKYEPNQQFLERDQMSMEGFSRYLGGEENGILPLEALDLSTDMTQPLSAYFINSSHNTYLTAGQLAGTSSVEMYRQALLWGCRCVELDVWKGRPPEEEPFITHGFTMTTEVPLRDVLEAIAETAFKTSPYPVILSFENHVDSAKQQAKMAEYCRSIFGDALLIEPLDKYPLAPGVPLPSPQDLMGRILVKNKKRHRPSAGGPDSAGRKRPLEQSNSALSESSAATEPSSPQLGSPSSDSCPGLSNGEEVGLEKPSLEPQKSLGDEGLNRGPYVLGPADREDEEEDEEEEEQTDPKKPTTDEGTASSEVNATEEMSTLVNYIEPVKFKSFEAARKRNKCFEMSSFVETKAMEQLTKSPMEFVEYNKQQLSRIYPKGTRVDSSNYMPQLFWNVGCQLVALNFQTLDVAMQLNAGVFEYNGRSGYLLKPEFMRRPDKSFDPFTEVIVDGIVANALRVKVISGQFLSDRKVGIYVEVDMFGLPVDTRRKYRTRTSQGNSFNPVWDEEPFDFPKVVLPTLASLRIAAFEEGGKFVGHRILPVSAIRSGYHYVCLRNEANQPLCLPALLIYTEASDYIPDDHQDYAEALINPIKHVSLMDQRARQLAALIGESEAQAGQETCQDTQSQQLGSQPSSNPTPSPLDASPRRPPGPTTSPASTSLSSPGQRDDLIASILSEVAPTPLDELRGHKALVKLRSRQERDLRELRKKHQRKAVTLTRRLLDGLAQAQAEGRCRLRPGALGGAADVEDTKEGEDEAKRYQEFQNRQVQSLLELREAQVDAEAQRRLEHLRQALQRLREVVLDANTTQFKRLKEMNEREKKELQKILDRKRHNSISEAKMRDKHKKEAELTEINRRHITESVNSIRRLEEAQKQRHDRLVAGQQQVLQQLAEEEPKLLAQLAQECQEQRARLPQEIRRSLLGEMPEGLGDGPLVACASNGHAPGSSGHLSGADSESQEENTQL
HGIII-sPLA2 inh – Inhibits HGIII-sPLA2 liposome hydrolysis, primary screen | actives 0.56% (n = 370,000) | inhibition, % at 12.2 µM | QFRET BODIPY PC-A2 liposome hydrolysis, fluorescence | Q9NZ20;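 active means inhibition above mean plus 3 SD of compounds lying within the high and low control bounds, cut at about 19% in these data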;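 further: 0% = median of test compound wells and 100% = no enzyme DMSO wells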
PLCgamma1 ctr – inhibits human PLC-gamma1 in PLC-beta3 counter-screen. purified PLC-gamma1, fluorogenic substrate, fluorescence. AID 743258. actives 3.1% (n = 3,300). inhibition, % at 12.3 µM. shares compounds with PLCg1 inh; in the data active means inhibition above about 9.5%
PLCbeta3 conf – human PLC-beta3 inhibition, confirmation | inhibition, % at 12.3 µM | actives 1% (n = 3,300) | shares compounds with PLCg1 inh | purified PLC-beta3, fluorogenic substrate fluorescence
* = called active by the depositor; . = not tested or not shown. Rows were chosen to be rich in hits. Some 3.9% of all compounds tested hit in one or more screens of this group. Unless noted, no stated cut-off is given here; in the data, active means inhibition above about 11%; inactive means the rest.

SMILES	HIF act	AHR activator	PLCg1 inh	CR mimetic SO	PLC-beta3 inh	HGIII-sPLA2 inh	PLCgamma1 ctr	PLCbeta3 conf
COc1ccccc1CNC(=O)COC(=O)Cn1cnc2c1c(=O)n(C)c(=O)n2C	.	.	3.8	.	11.0*	9.2	-3.2	0.4
O=C(c1cccc(S(=O)(=O)N2CCOCC2)c1)N(CCO)Cc1ccccc1	-1.3	2.8	10.2*	101.7	0.2	-3.4	-4.8	-1.3
CCOC(=O)[C@]12CCCCC/C=C\1N(Cc1ccc(OC)cc1)C(=O)[C@H]2CC(=O)NCc1cccs1	.	.	9.5*	.	4.4	-8.9	-4.2	1.6
COc1ccc2sc(N(CCCN(C)C)C(=O)c3ccc(S(=O)(=O)N4CCCC4)cc3)nc2c1	0.0	-6.2	12.4*	107.8	6.8	-12.0	-3.7	-1.7
CCCCn1c(C(C)NC(=O)COC)nc2ccccc21 (stereo not given)	-0.3	-0.7	10.1*	94.0	1.2	5.0	-3.5	-15.3
COc1ccc(Cn2ccc3ccc(-c4ccc5ccn(Cc6ccc(C#N)cc6)c5c4)cc32)cc1	.	.	-40.1	.	-62.4	2.0	.	.
COc1ccc(C(=O)CSc2nnc(-c3cccnc3)n2-c2ccc(C)cc2)cc1	.	.	-0.7	.	1.1	-28.8	.	.
Cn1c(CSCc2ccccc2Cl)nnc1SCC(=O)Nc1nccs1	0.1	-0.6	14.7*	84.8	-0.3	-9.7	-3.4	-1.3
CCS(=O)(=O)Nc1c(C)n(C)n(-c2ccccc2)c1=O	0.1	0.7	9.6*	81.5	8.2	-4.3	-7.3	-2.7
O=C(CC1SC(=Nc2ccccc2)N(CCc2ccccn2)C1=O)Nc1ccc(F)cc1 (stereo not given)	-0.3	0.2	9.8*	105.4	4.8	-22.8	3.0	5.2
CCN(CC(=O)NCc1cccs1)S(=O)(=O)c1cc(NC(C)=O)ccc1OC	.	1.0	9.6*	102.2	-10.5	10.6	-4.0	-6.2
CN(CCc1ccccc1)C(=O)c1ccc(NC(=O)Cc2ccc(NC(=O)C3CCN(C(=O)C4CCCC4)CC3)cc2)cc1	.	.	10.3*	.	5.1	-45.2	6.6	3.0
O=C(COC(=O)c1ccc(Sc2ncn[nH]2)c([N+](=O)[O-])c1)Nc1cccc(Cl)c1F	.	.	-0.4	.	1.1	-30.2	.	.
CCOP(=O)(OCC)C(Nc1cccc(C(F)(F)F)c1)c1ccc(Br)cc1 (stereo not given)	-0.3	.	8.0	.	11.5*	-5.4	-7.9	-9.2
O=C(N/N=C/c1cccc([N+](=O)[O-])c1)c1cc(-c2ccc3c(c2)OCO3)n[nH]1	0.5	20.4	0.0	101.8	-4.8	9.6	.	.
Cc1nn(C)cc1CN(C)C(=O)CCc1nnc(CCC2CCCCC2)o1	.	-1.1	10.8*	114.4	-1.8	14.2	-5.4	0.0
CCCC[C@H]1C2CC(OC(=O)Nc3cccc(Cl)c3)C(C2)[C@H]2CCCCN21 (stereo not given in full)	.	.	2.1	.	2.6	3.0	.	.
CCC(=O)c1cn(CC(=O)NCc2ccco2)c2ccccc12	0.7	4.2	10.0*	114.5	2.4	5.8	-1.1	2.4
CCCCCCCCCC(=O)N/N=C/c1ccc(C)s1	-0.1	5.6	10.2*	96.6	3.5	5.2	-8.1	-7.2
Cc1nc2nc(SCC(=O)c3ccc([N+](=O)[O-])cc3)[nH]c2cc1Br	-0.1	13.0	-1.3	104.9	0.4	-4.6	.	.
O=C(CCCCCNC(=O)N1CCn2c1nc1ccccc12)NCc1ccccc1	-0.7	8.4	5.1	76.4	-4.3	-6.9	.	.
Cc1ccccc1NC(=O)CC1S/C(=N/c2nccs2)N(C)C1=O (stereo not given)	0.1	13.8	-3.8	108.3	-2.0	-20.3	.	.
CCOC(=O)CC[C@H]1CC[C@]2(CCCN(C(=O)c3ccccc3)C2)O1	.	.	-2.7	.	1.1	-0.4	.	.
Cc1cnc(NC(=O)/C=C/c2ccc(Br)o2)s1	0.6	9.9	-5.0	106.7	-12.6	3.7	.	.
Cc1[nH]c2ccccc2c1C(=O)C(=O)N1CCN(c2ccccc2F)CC1	-0.5	0.0	14.7*	103.4	0.2	-7.2	-2.7	-0.2
SMILES	HIF act	AHR activator	PLCg1 inh	CR mimetic SO	PLC-beta3 inh	HGIII-sPLA2 inh	PLCgamma1 ctr	PLCbeta3 conf
COc1ccc(CCNC(=O)Cc2cccc(C(F)(F)F)c2)cc1OC	-14.9	1.4	-2.1	92.2	-3.3	2.9	.	.
CC(C)C[C@H]1CN(CCCC[C@@H]2CNC(=O)C(=O)N2Cc2ccccc2)C(=O)C(=O)N1CCc1ccc(O)cc1	.	.	0.0	.	1.9	2.9	.	.
COc1ccc(S(=O)(=O)Nc2noc3ccccc23)cc1	-0.1	7.8	1.2	101.9	-5.0	-3.2	.	.
CCC(C)(c1nnnn1-c1c(C)cccc1C)N(N=O)c1ccccc1Cl (stereo not given)	.	0.2	10.8*	86.0	7.7	-3.6	6.6	-1.1
O=c1[nH]nc(Sc2ccccc2)c(=S)[nH]1	.	.	0.3	.	2.5	13.0	.	.
COc1cc(S(=O)(=O)Nc2ccc3cn[nH]c3c2)ccc1Cl	0.3	11.3	1.7	87.3	1.3	-43.5	.	.
O=C(CSc1n[nH]c(-c2ccccc2)n1)Nc1ccccc1O	0.1	8.2	9.9*	102.2	-7.1	-20.2	-5.8	-2.7
Cc1ccccc1Cn1cc(COC(=O)N(C)Cc2ccccc2)nn1	.	.	-1.6	.	-2.0	2.1	.	.
CN1CCN(C2=C(Cl)C(=O)N(CCc3ccccc3)C2=O)CC1	2.1	0.6	-14.7	100.4	-19.9	-8.9	.	.
O=C(CN1CCN(S(=O)(=O)c2ccc(Br)cc2)CC1)Nc1ccc2c(c1)OCO2	-0.1	4.0	10.0*	108.5	-0.2	-6.9	-3.4	-3.1
CC12CCC(C(=O)Nc3nccs3)(OC1=O)C2(C)C (stereo not given)	-0.3	5.8	10.2*	104.2	5.7	0.7	-3.3	-2.8
COc1ccc(S(=O)(=O)Nc2ccc(C)cc2)cc1N(C)S(=O)(=O)c1ccc(Cl)cc1	-0.2	-1.2	10.8*	108.1	2.6	-26.5	0.4	4.7
O=C(Nc1ccc2c(c1)OCO2)c1cc(C2CCCCN2C(=O)c2ccccc2)on1 (stereo not given)	.	.	1.2	.	-4.3	5.2	.	.
CCc1cc2c(N[C@@H](Cc3c[nH]c4ccccc34)C(=O)O)ncnc2s1	-1.1	27.3	-0.2	118.2	-1.2	-40.0	.	.
COC(=O)CCC(=O)N1CCC(CCC(=O)NCc2ccc(F)cc2)CC1	1.8	.	12.7*	101.8	-2.7	1.9	-3.9	-4.6
Cc1ccccc1NC1=C/C(=N\S(=O)(=O)c2cccs2)c2ccccc2C1=O	-7.2	17.5	3.8	104.4	3.7	-11.2	.	.
O=C(Nc1nc(-c2ccncc2)cs1)c1ccc(S(=O)(=O)N2CCOCC2)cc1	.	-2.1	13.3*	100.8	6.0	0.4	-15.4	-11.3
CCCC1CCC2(CCCN2CCOC(=O)Nc2ccccc2C)CC1 (stereo not given)	.	.	0.3	.	-3.0	-7.2	.	.
CC(O)CN(CCC(N)=O)CCC(N)=O (stereo not given)	-0.3	-3.9	10.1*	107.4	-0.1	9.2	-0.8	-1.1

Screening data (PubChem BioAssay)
